Results reported in PubChem BioAssay AID2778 (National Center for Advancing Translational Sciences (NCATS), 2010).
Results filed as inconclusive are left out. Active and inactive are the calls of the source. Calls come from the whole dose curve; as a rule, active = well fitted inhibition curve with a large enough effect; inconclusive = small, poorly fitted or top-dose-only effect, or effect the other way; inactive = flat fitted curve, though single readings scatter.

Target: Menin (Homo sapiens) (UniProt O00255)
Sequence (O00255 whole entry, looked up): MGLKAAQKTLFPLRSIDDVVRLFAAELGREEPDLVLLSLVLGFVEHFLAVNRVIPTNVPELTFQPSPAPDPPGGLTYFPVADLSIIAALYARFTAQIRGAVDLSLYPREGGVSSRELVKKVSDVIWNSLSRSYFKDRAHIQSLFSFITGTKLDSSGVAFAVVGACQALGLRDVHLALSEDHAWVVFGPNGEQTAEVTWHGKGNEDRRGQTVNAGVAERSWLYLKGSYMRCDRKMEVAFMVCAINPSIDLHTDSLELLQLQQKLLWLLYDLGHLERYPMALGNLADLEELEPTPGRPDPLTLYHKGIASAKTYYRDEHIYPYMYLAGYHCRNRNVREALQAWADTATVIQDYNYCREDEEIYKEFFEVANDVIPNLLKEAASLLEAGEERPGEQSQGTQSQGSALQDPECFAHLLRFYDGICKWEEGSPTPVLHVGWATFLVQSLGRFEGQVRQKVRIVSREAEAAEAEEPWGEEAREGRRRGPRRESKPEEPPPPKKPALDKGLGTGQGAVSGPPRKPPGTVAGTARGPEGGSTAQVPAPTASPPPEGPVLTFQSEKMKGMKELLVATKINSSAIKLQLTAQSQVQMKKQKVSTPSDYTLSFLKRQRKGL
Assay: Confirmation of Inhibitors Targeting the Menin-MLL Interaction in MLL Related Leukemias: Confirmation in an HTRF (commercial TR-FRET) Assay using His-tagged menin and biotin-labeled MLL peptide
Conditions: His-menin / biotin-MLL peptide binding; series mostly up to 126 µM; activity change, negative = inhibition: at the top concentration
From the text: qHTS Assay for Inhibitors Targeting the Menin-MLL Interaction in MLL Related Leukemias
NIH Chemical Genomics Center [NCGC]
NIH Molecular Libraries Probe Centers Network [MLPCN]
Assay Submitter (PI): Jolanta Grembecka, Tomasz Cierpicki, University of Virginia
Translocations of the MLL (Mixed Lineage Leukemia) gene are frequently found in human leukemias affecting both children and adults. Fusion of MLL to one of more than 60 genes results in generation of oncogenic proteins upregulating Hox genes, which are vital to blood cell development. Patients harboring fusion of the MLL gene suffer from aggressive leukemias and respond poorly to available therapies. All of the oncogenic fusion proteins have a preserved N-terminal fragment of MLL that has been identified to interact with menin. It has been recently discovered that association with menin is critical to the leukemogenic activity of the MLL fusion oncoproteins. Selective targeting of the menin-MLL interaction could provide an attractive therapeutic approach to develop novel drugs for MLL-related leukemias. Small molecules blocking the menin-MLL interaction should reverse the oncogenic potential of MLL fusion proteins.
We have developed and optimized a fluorescence polarization-based assay for the identification of Menin-MLL inhibitors. The assay was run employing two different MLL-derived peptides. The present assay uses a 12 amino acid peptide labeled with fluorescein at its N-terminus. This peptide consists of the menin high affinity binding motif from MLL and is potently bound by menin. Another peptide with a mutated sequence, labeled with Texas Red, was used in parallel as a less stringent screen for inhibitors.
The present assay uses an alternate technology to confirm hits from the primary screen - homogeneous time resolved fluorescence (HTRF).
The Menin protein, the MLL-wild type (w.t.) derived peptide (N-terminal 12 amino acids), the MLL-derived peptide labeled with Texas Red and the MLL-w.t. peptide labeled with Fluorescein were kindly supplied by laboratory of Dr. Jolanta Grembecka, University of Virginia. All protein and peptide solutions were stored in single use aliquots at -80C. The Eu3+ Cyrptate-conjugated mouse monoclonal antibody anti-6 Histidine (Eu3+-AB) and the Streptavidin-XL665 conjugate (XL665) were purchased from Cisbio International (Bedford, MA). All antibody and XL665 conjugate solution stocks were stored in single use aliquots at -20C. The Buffer components for all assays were purchased from Sigma-Aldrich (St. Louis, MO) and Invitrogen (Carlsbad, CA).
1. HTRF reaction buffer: 50 mM Tris-HCl pH 7.5, 50 mM NaCl, 1mM DTT.
Before use, 0.05% BSA is added.
2. His6-Menin protein, MLL-w.t. labeled with biotin.
Stored in singe use aliquots at -80C.
3. MLL-w.t. unlabeled peptide as positive control: 10 uM final in HTRF buffer.
1. Prepare His6-Menin at 200 nM, MLL-w.t.-biotin at 80 nM in HTRF buffer.
2. Prepare His6-Menin at 200 nM, MLL-w.t.-biotin at 80 nM and 10 uM MLL-w.t. unlabeled mixture in HTRF buffer.
3. Dispense 10 ul per well of reagent in step 1 in columns 2, 4-24 in a black 384 well plate, dispense 10 ul per well of reagents from steps 2 in column 1. Incubate plate at ambient for 15 minutes.
4. Transfer 1 uL per well of compound to plate and incubate at ambient for 1 hr.
5. Dispense 10uL of the donor (6His-Cryptate, 3.5 nM final conc.) and acceptor (SA_XL, 10nM final conc.) complex in the HTRF buffer with 0.01% BSA. Incubate for 1h.
% is set by controls: 0 for no effect and ±100 for the full control effect; potency is the fitted concentration of half-maximal effect.

| SMILES | activity change, negative = inhibition | Potency |
| --- | --- | --- |
| CCOC(=O)Cc1csc(NC(=O)c2c(O)c3ccccc3n(CCC(C)C)c2=O)n1 | -27.4% (inactive) | – |
| COc1cc(/C=N/n2cnnc2)ccc1OC(=O)N(C)C | -5.4% [at 383 µM] (inactive) | – |
| Cc1cc(C(=O)NP(=O)(N2CCOCC2)N2CCOCC2)c(C)n1C1CC1 | 0.817% (inactive) | – |
| CC[C@]12C=CCN3CC[C@@]4(c5ccc(OC)cc5N(C)[C@H]4[C@@](O)(C(=O)OC)[C@@H]1OC(C)=O)C32 (stereo partly specified) | 4.48% (inactive) | – |
| OC12C3C4CC5C6C4C1C6C(C53)N2CCc1cccc(F)c1 (stereo unspecified) | 2.72% (inactive) | – |
| O=c1oc2ccccc2c(O)c1C(c1ccccn1)c1c(O)c2ccccc2oc1=O | -2.51% (inactive) | – |
| O=C1NC(=O)C(=Cc2ccc3ccccc3c2)C(=O)N1 | -10.3% [at 383 µM] (inactive) | – |
| COc1ccc(C(O)P(=O)(Oc2ccccc2)Oc2ccccc2)cc1 (stereo unspecified) | -5.29% [at 383 µM] (inactive) | – |
| C[N+](C)(C)CC#CCN1CCCC1=O | 1.22% [at 383 µM] (inactive) | – |
| O=C(Nc1ccc2ccccc2c1)c1nn(C23CC4CC(CC(C4)C2)C3)cc1Br | -23.2% (inactive) | – |
| C[C@@H]1CC[C@@]2(NC1)O[C@H]1C[C@H]3[C@@H]4CC=C5C[C@@H](O)CC[C@]5(C)[C@H]4CC[C@]3(C)[C@H]1[C@@H]2C | 3.39% (inactive) | – |
| CCCCn1c(=O)c(C(=O)Nc2ccsc2C(=O)OC)c(O)c2ccccc21 | -11% (inactive) | – |
| CCOP(=O)(OCC)C(NC(=O)c1ccccc1C)C(Cl)(Cl)Cl (stereo unspecified) | -1.29% [at 383 µM] (inactive) | – |
| O=C(O)CN1C(=O)CN=C(c2ccccn2)c2cc(Cl)ccc21 | 1.01% [at 383 µM] (inactive) | – |
| c1cc2cc(c1)C[n+]1ccc(c3ccccc31)NCc1ccc(cc1)CNc1cc[n+](c3ccccc13)C2 | – | 282 µM (active) |
| COc1cc(-c2ccc(-[n+]3nc(-c4ccccc4)nn3-c3ccc([N+](=O)[O-])cc3)c(OC)c2)ccc1-[n+]1nc(-c2ccccc2)nn1-c1ccc([N+](=O)[O-])cc1 | – | 56.2 µM (active) |
